From PubChem BioAssay (NCI)
The panel holds about 83,000 compounds, 20% with a hit somewhere; the sample as a whole holds those more often.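 A percent growth of 40 corresponds to 60% growth inhibition; 0 means no net growth; -100 means all cells died. Active threshold: below 10.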 Unmarked numbers belong to inactive results. Activity calls are given as the source filed them.

System: MDA-MB-468 breast
Assay: NCI-60 one-dose screen, 48 h (100 = growth as untreated, 0 = no growth, -100 = all killed)
Conditions: 10 µM unless noted

SMILES	growth
CCCCCCC/C=C/[C@H]1O[C@]23C(=O)C[C@@]4(C[C@@H](OC5OC(CO)C(O)C(O)C5O)C[C@@H]4[C@H]2C=C1C)OC3=O (stereo not given in full)	25.7%
O=C(N/N=C/c1ccccc1O)C(=O)Nc1ccc(F)cc1	33%
COc1ccc(-c2cc(-c3ccc(OC)c(OC)c3)nc(SCCCC(=O)NO)n2)cc1	-30.7% (active)
O=C1/C(=C/c2ccc([N+](=O)[O-])cc2)COc2ccc(O)c(O)c21	-90.9% (active)
O=C1c2cccc3cccc(c23)C(=O)N1CC#Cc1ccc2c3c(cccc13)C(=O)N(CCN1CCNCC1)C2=O	111%
CC1(C)OC2COC3(C(=O)O)OC(C)(C)OC3C2O1 (stereo not given)	93.6%
Cc1ccc(S(=O)(=O)Oc2ccc3sc4c(CO)ccc(NCCN(C)C)c4c(=O)c3c2)cc1	-75.1% [100 µM] (active)
COc1ccc(-c2cnc(SCC(=O)Nc3ccc(-c4nc5ccccc5s4)cc3)n2-c2ccc(OC)cc2)cc1	-12.7% (active)
CCCc1cccc(CCC)c1NC(=O)Nc1cc(Cl)cc(Cl)c1	98.8%
COc1ccc(-c2nn(-c3cccc(Cl)c3)cc2-c2nc(N)[nH]c(=O)c2C#N)cc1	73.9%
C=CCN1C(=O)c2cccc3c(N4CCOCC4)ccc(c23)C1=O	-40% (active)
CCCCCCCC/C=C\CCCCCCCCOc1cccc(CC(=O)NCC[N+]2(C)CCCC2)c1	71.8%
COc1cc(-c2nn(C(=O)NCCN3CCN(C)CC3)cc2-c2ccncc2)ccc1Cl	60.9%
CC1CN(/N=C/c2ccc([N+](=O)[O-])o2)C(=N)O1 (stereo not given)	89.6%
C#Cc1cccc(NC(=O)c2ccc(Cl)cc2Cl)c1	102%
S=C1NC2(c3ccccc3)CCC(=S)N2c2ccccc21 (stereo not given)	112%
O=C(Nc1cccc(-n2cc(-c3ccncc3)c(-c3ccc(O)c(Cl)c3)n2)c1)c1cccc(C(F)(F)F)c1	34.3%
COc1cc(-c2cc(-c3nc4ccc(Cl)cc4[nH]3)[nH]n2)cc(OC)c1OC	35.9%
CC1(C(=O)O)CCC(N)(C(=O)O)C1(C)C (stereo not given)	115%
CN(C)CCN1C(=O)c2cccc3c(N)ccc(c23)C1=O	38.7%
OCCOc1c(Cl)cc(Cl)cc1Cl	127%
COc1ccc(NC(=O)c2sc3nc(-c4cnccn4)cc(-c4cccs4)c3c2N)cc1	89%
Cc1c2ccccc2c(C)c2c1ccc1ccccc12	20.5%
CCNC1=CC(=O)c2ncccc2C1=O	43.4%
CN(C)CCCNCc1ccc(-c2ccc(F)c(Cl)c2)o1	-66.3% (active)
